Compounds without any hit were thinned out: in the full panel of roughly 83,000, 20% have a hit.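 Activity criterion: percent growth below 10, measured after cells in 96-well plates were exposed to a single compound concentration for 48 hours.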 Values without a mark were called inactive. Active and inactive are the calls of the source.
Experiments:
Assay in all cases: NCI-60 one-dose screen, 48 h (100 = growth as untreated, 0 = no growth, -100 = all killed)
Settings in all cases: 10 µM unless noted
SR leukemia = tested on: SR leukemia
RPMI-8226 leukemia = tested on: RPMI-8226 leukemia
OVCAR-8 ovarian = tested on: OVCAR-8 ovarian
OVCAR-5 ovarian = tested on: OVCAR-5 ovarian
OVCAR-4 ovarian = tested on: OVCAR-4 ovarian
SK-OV-3 ovarian = tested on: SK-OV-3 ovarian
IGROV1 ovarian = tested on: IGROV1 ovarian
OVCAR-3 ovarian = tested on: OVCAR-3 ovarian
HS 578T breast = tested on: HS 578T breast
NCI/ADR-RES ovarian = tested on: NCI/ADR-RES ovarian
T-47D breast = tested on: T-47D breast
BT-549 breast = tested on: BT-549 breast
MDA-MB-435 melanoma = tested on: MDA-MB-435 melanoma
MCF7 breast = tested on: MCF7 breast
HCT-116 colon = tested on: HCT-116 colon
HCC-2998 colon = tested on: HCC-2998 colon
KM12 colon = tested on: KM12 colon
MDA-MB-468 breast = tested on: MDA-MB-468 breast
SW-620 colon = tested on: SW-620 colon

| SMILES | growth (SR leukemia) | growth (RPMI-8226 leukemia) | growth (OVCAR-8 ovarian) | growth (OVCAR-5 ovarian) | growth (OVCAR-4 ovarian) | growth (SK-OV-3 ovarian) | growth (IGROV1 ovarian) | growth (OVCAR-3 ovarian) | growth (HS 578T breast) | growth (NCI/ADR-RES ovarian) | growth (T-47D breast) | growth (BT-549 breast) | growth (MDA-MB-435 melanoma) | growth (MCF7 breast) | growth (HCT-116 colon) | growth (HCC-2998 colon) | growth (KM12 colon) | growth (MDA-MB-468 breast) | growth (SW-620 colon) |
| --- | --- | --- | --- | --- | --- | --- | --- | --- | --- | --- | --- | --- | --- | --- | --- | --- | --- | --- | --- |
| C=CCSc1nnc(-c2ccc(-c3nc4ccccc4[nH]3)cc2)o1 | 81% | 34.9% | 55.9% | 105% | 46.1% | 96.1% | 101% | 91.5% | 79% | 61.1% | 4.02% (active) | 83.5% | 79% | 72.6% | 74.9% | 97.9% | 82% | 69.3% |  |
| COc1cc(/C=C/C(=O)c2cnn(-c3cc(=O)[nH]c4ccc(Cl)cc34)c2C)cc(OC)c1OC | -11.6% (active) | -31.7% (active) | -0.426% (active) | -52.3% (active) | 17.7% | -6.03% (active) | -35.3% (active) | -61.7% (active) | 23.9% | -20.3% (active) | -31.4% (active) | -47% (active) | -9.26% (active) | -37.6% (active) | -67.6% (active) | -93.5% (active) | -28.4% (active) | -83.1% (active) |  |
| COc1ccc(N=Nc2c(N)nn3c(-c4cc5cc(Br)ccc5oc4=O)ccnc23)cc1 | 28% | 48.5% | 19.5% | 33.4% | 32.2% | 17.4% | 6.35% (active) | 25.3% | 35.4% | 15.5% | 10.8% | -2.5% (active) | 54.2% | 26.4% | 23.8% | 20.2% | 36.1% | -22.7% (active) |  |
| N#C/C(=C/c1ccc([N+](=O)[O-])cc1)c1nnc(NC(=O)c2ccc(-n3c(=O)[nH]c4ccccc4c3=O)cc2)s1 | 91.6% | 98.1% | 93.4% | 110% | 95.6% | 104% | 98.6% | 103% | 101% | 94.2% | 85.8% |  | 105% | 84.9% | 94.8% | 108% | 90.8% | 98.5% | 100% |
| N#Cc1ccc(C(=O)CSc2nc3c(c(Nc4ccc(S(N)(=O)=O)cc4)n2)CCC3)cc1 | 58.9% | 79.2% | 3.1% (active) | 70.8% | 43.9% | 67.2% | 15.8% | 97.1% | 26.1% | 53% | 71.7% | 83.3% | 86.6% | 19.2% | 15.7% | 15.8% | 64.2% | 60.4% |  |
| Oc1ccc(Cl)c(Nc2ncnc3c2cnn3CC(Cl)c2ccc(Br)cc2)c1 (stereo not given) | 55.3% | 52.3% | 54.9% | 49.6% | 57.8% | 49.2% | -2.62% (active) | 32.3% | -17.7% (active) | 48% | 32.9% |  | 57.7% | 49.7% | 40.8% | 98.3% | 85.9% | 26.2% | 67.1% |
| CC1=C(C(=O)OCc2ccccc2)C(c2cccc3ccccc23)n2c(nc3ccccc32)N1 (stereo not given) | 19% | 15.3% | 31.2% | 41% | 46.7% | 25.2% | 31.3% | -6.62% (active) | 5.52% (active) | -6.92% (active) | 30.2% | 25% | -45.5% (active) | 12.7% | 17.7% | 57% | 19.1% | -42.5% (active) |  |
| O=C1NC(=S)/C(=C/c2cn(-c3ccccc3)nc2-c2ccccc2)S1 | 83.4% | 5.49% (active) | 31.7% | 47.9% | 25.4% | 35.5% | 29.1% | 36.7% | 8.03% (active) | 18.6% | 0.334% (active) |  | 24.6% | 3.28% (active) | 18.6% | 29.2% | 19.4% | 22.3% | 39.3% |
| COc1ccc(N=Nc2c(N)nn3c(N)c(C#N)c(-c4ccc(C)cc4)nc23)cc1 | 44.6% | 3.4% (active) | 66.3% | 99.9% | 53.2% | 90.2% | 33.5% | 15.2% | 27.7% | 62.2% | 7.1% (active) | 56.2% | 56.6% | 12.5% | 45.4% | 73% | 43.5% | 32.4% |  |
| Cc1cc(C2(c3cc(C)c(OCC(O)CNc4c(C)n(C)n(-c5ccccc5)c4=O)cc3C(C)C)OC(=O)c3ccccc32)c(C(C)C)cc1OCC(O)CNc1c(C)n(C)n(-c2ccccc2)c1=O (stereo not given) | 5.65% (active) | 24.4% | 33.1% | 50.9% | 38.6% | 67.5% | 43.1% | 15.5% | 22.1% | 58% | 1.64% (active) | 27.3% | 12.5% | 15.9% | 5.4% (active) | 36.8% | 16.5% | -13.9% (active) |  |
| O=C(CSc1nc2ccccc2c(=O)[nH]1)Nc1ccccc1C(=O)O | 95.2% | 102% | 109% | 105% | 109% | 90.7% | 109% | 106% | 79.3% | 103% | 93.9% |  | 104% | 84.5% | 107% | 125% | 100% | 92.5% | 130% |
| Fc1ccccc1CNc1nc(SCCN2CCOCC2)nc2c1cnn2CC(Cl)c1ccc(Br)cc1 (stereo not given) | -3.85% (active) | -6.83% (active) | 43.8% | 71.3% | 45% | 58.3% | 73.7% | 66.7% | 17% | 33.5% | 14.2% |  | 29.6% | 21.3% | 26.1% | 21.4% | 8.13% (active) | 22.1% | -51% (active) |
| O=C1Nc2cc(-c3ccc(NS(=O)(=O)c4ccc(-c5ccccc5)cc4)cc3)ccc2/C1=C/c1ccc[nH]1 | -33.1% (active) | 21.3% | 52.2% | 61.7% | 21.3% | 98.2% | 73% | -19.4% (active) | 59.4% | 62.9% | 3.17% (active) | 3.7% (active) | 40.3% | -25.2% (active) | 20.3% | 50.8% | 34.2% | -52.5% (active) |  |
| CCN1C(=O)N(CC)C2NNC(Sc3c(C(=O)O)c4ccccc4n(CCC(C)C)c3=O)=NC21 (stereo not given) | 6.32% (active) | 10.3% | 5.92% (active) | 21.4% | 46.5% | 35.8% | 17.3% | -25.4% (active) | -14.6% (active) | -35.4% (active) | 73.5% |  | -53.6% (active) | 9.16% (active) | 3.95% (active) | 3.88% (active) | 21.3% | 7.98% (active) | 28.4% |
| Cc1[nH]nc2ccc3nc(-c4cn[nH]c4C(F)(F)F)c4c(c3c12)CCCC4 | 16.6% | 1.04% (active) | 4.15% (active) | 3.15% (active) | 29.6% | -54.2% (active) | -42.4% (active) | -15% (active) | -28.6% (active) | 19.8% | 3.05% (active) | -82.4% (active) | 21.6% | 5.54% (active) | -49% (active) | -16.6% (active) | 9.09% (active) | -45.6% (active) |  |
| Cc1ccc(O)cc1Nc1nc(SCCN2CCOCC2)nc2c1cnn2CC(Cl)c1ccc(Br)cc1 (stereo not given) | -29.4% (active) | 16.8% | 20.7% | 18.8% | 32.3% | 43.9% | -1.66% (active) | 26.5% | -25.8% (active) | 7.37% (active) | -2.49% (active) |  | 12.6% | 5.88% (active) | 2.84% (active) | 1.63% (active) |  | -55.7% (active) | 32.9% |
| N#C/C(=C1/C(=O)Nc2ccccc21)c1nnc(NC(=O)c2ccc(-n3c(=O)[nH]c4ccccc4c3=O)cc2)s1 | 17% | 11.5% | 40.2% | 63.5% | 31.2% | 75.1% | 38.7% | 25.6% | 55.6% | 22.9% |  | 12.1% | -85.5% (active) | 7.69% (active) | 22.8% | 32.5% | 21.4% | 12.9% | 65.4% |

— PubChem BioAssay (NCI)
